Counter-ions that a name gives are not always drawn.

The term AC50 denotes the midpoint of the concentration-response curve, whichever way the signal moves.

This test has as its system thyroid hormone receptor (endogenous TRα and TRβ). On the set-up: species or system GH3-TRE-Luc (rat pituitary); GH3-TRE-Luc luciferase reporter, antagonist mode against 1 nM T3, loss of signal, qHTS. As to conditions: read-out: Average AC50 (uM) GH3-TRE-Antag, antagonist mode, 1 nM T3, no GH3 cytotoxicity hit.
Take `CCOc1ccc2nc3cc(N)ccc3c(N)c2c1` [Ethacridine lactate hydrate]: the AC50 worked out at 40.1 µM.
For `CC1=CC[C@H](C(C)C)C=C1` [(R)-alpha-Phellandrene] the value was 54.5 µM; for `O=C(O)C1(C(=O)Nc2ccc(Cl)cc2Cl)CC1` [Cyclanilide], 64.4 µM.
To `Cc1cccc(Oc2ccccc2)c1` [1-Methyl-3-phenoxybenzene] belongs 82.5 µM.
To `O=C(O)c1snc(Cl)c1Cl` [3,4-Dichloro-5-isothiazolecarboxylic acid] belongs 51.4 µM; to `NNC(N)=S` [Thiosemicarbazide], 59.3 µM.
On to `Oc1ccccc1/C=N/Cc1ccccc1` [Norletimol], for which the AC50 is above 50 µM.
For `O=C(O)c1cc(Cl)cc(Cl)c1O` [3,5-Dichlorosalicylic acid] the value was 68.6 µM; for `CC/C=C\CCOC(=O)c1ccccc1` [(3Z)-Hex-3-en-1-yl benzoate], 73.9 µM.
For `Nc1ccccc1N` [1,2-Phenylenediamine dihydrochloride] the value was 92.5 µM; for `Cn1c(=O)c2[nH]c(Br)nc2n(C)c1=O` [8-Bromotheophylline], 24.8 µM; for `CCCCCCCCCC/C=C/C1CC(=O)OC1=O` (stereo not shown) [3-(Dodecenyl)dihydro-2,5-furandione], above 90 µM.
For the compound `NCCNCCN` [Diethylenetriamine], the AC50 turned out to be 18 µM.
On to `OC[C@H](Cc1cccc(O)c1)[C@H](CO)Cc1cccc(O)c1` [(-)-Enterodiol], for which the AC50 was above 90 µM.
To `COc1ccc(-c2cc(=S)ss2)cc1` [Anethole trithione] belongs above 50 µM; to `CC(C)[C@@H](C)/C=C/[C@@H](C)[C@H]1CC[C@H]2/C(=C/C=C3\C[C@@H](O)CC[C@@H]3C)CCC[C@]12C` [Dihydrotachysterol], 26.8 µM; to `CC(C)(C)NC(=O)[C@H]1CC[C@H]2[C@@H]3CC[C@H]4NC(=O)C=C[C@]4(C)[C@H]3CC[C@]12C` [Finasteride], above 20 µM.
For `CCCCC(CC)COC(=O)c1ccccc1C(=O)O` (stereo not shown) [MEHP] the value was 70.2 µM; for `COc1ccc(C(=O)c2ccc(O)cc2)c(OC)c1` [(2,4-dimethoxyphenyl)(4-hydroxyphenyl)methanone], 54.9 µM.
To `CCc1ccc(C(=O)C(C)CN2CCCCC2)cc1` (stereo not shown) [Eperisone hydrochloride] belongs 38.3 µM.
In the case of `CC1=C2[C@H](/C=C(\C)C(=O)O)CC[C@@H](C)[C@H]2CC1` [Valerenic acid], the AC50 came out at 57.5 µM.
For `C#C[C@]1(O)CC[C@H]2[C@@H]3CCC4=CC(=O)CCC4=C3C=C[C@@]21CC` [Gestrinone] the value was 24.3 µM; for `CCC(C)(CC)c1cc(NC(=O)c2c(OC)cccc2OC)on1` [Isoxaben], above 90 µM; for `NC1CCN(c2nc3c(cc2F)c(=O)c(C(=O)O)cn3-c2ccc(F)cc2F)C1` (stereo not shown) [Tosufloxacin toluenesulfonic acid], 21.1 µM.
To `Cc1cccc(C)c1Nc1ncccc1C(=O)O` [Metanixin] belongs 28.2 µM.
To `CC(C)(C)c1ccc(CCC=O)cc1` [3-(4-tert-Butylphenyl)propanal] belongs 56.6 µM; to `Cc1cc(C)c(/C=C2\C(=O)Nc3ccccc32)[nH]1` [SU-5416], 18.1 µM; to `CCCCCCCCCCCCCCC[C@H](O)[C@@H](N)CO` [Safingol], 27.1 µM.
Take `C=CC(=O)OCCOC(=O)CCC(=O)O` [4-[2-(Acryloyloxy)ethoxy]-4-oxobutanoic acid]: the AC50 came to 73 µM.
In the case of `COc1ccc2c(c1)c1c3n2CCN(C)C3=NCC1` [Metralindole], the concentration at half-maximal activity (AC50) worked out at 28.1 µM.
For `O=c1[nH]c(Cl)c(Cl)cc1Cl` [3,5,6-Trichloro-2-pyridinol] the value was 76.8 µM; for `COc1ccc(O)cc1` [4-Methoxyphenol], above 50 µM; for `COC(=O)[C@@H]1[C@H]2C[C@H]3c4[nH]c5ccccc5c4CCN3C[C@@H]2CC[C@@H]1O` [Yohimbine], 43.8 µM.
For `O=C(Oc1ccccc1)c1ccc2ccccc2c1O` [Phenyl 1-hydroxy-2-naphthoate] the value was 84.9 µM; for `Cc1nc2ccccc2n1Cc1ccc(Cl)cc1` [Chlormidazole], 5.9 µM; for `CC/C=C\CC/C=C/C(OCC)OCC` [(2E,6Z)-1,1-diethoxynona-2,6-diene], 61.1 µM.
For `CCCCOC(=O)CC(CC(=O)OCCCC)(OC(C)=O)C(=O)OCCCC` [Acetyl tributyl citrate] the value was 35.1 µM.

The values above are taken from publication PMC6792352, “Limited Chemical Structural Diversity Found to Modulate Thyroid Hormone Receptor in the Tox21 Chemical Library” (Environmental Health Perspectives, 2019).
